This passage reports growth results from PubChem BioAssay (NCI).

What all share (assay): NCI-60 one-dose screen, 48 h (100 = growth as untreated, 0 = no growth, -100 = all killed)
Common to all, as to settings: 10 µM unless noted

Test [1] relates to SR leukemia.
Test [2] concerns RPMI-8226 leukemia.
Test [3] has as its system OVCAR-8 ovarian.
For test [4], the system named is OVCAR-4 ovarian.
Test [5] deals with SK-OV-3 ovarian.
Test [6] deals with IGROV1 ovarian.
The test system of test [7] is OVCAR-3 ovarian.
Test [8] has as its system HS 578T breast.
For test [9], the system named is NCI/ADR-RES ovarian.
Test [10] relates to OVCAR-5 ovarian.

The panel holds about 83,000 compounds, 20% with a hit somewhere; the sample as a whole holds those more often.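 Results are percent growth after 48 hours of single-concentration exposure. 100 means growth as in untreated cells, lower positive values show inhibition; negative values down to -100 show cell death.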 Values without a mark were called inactive. Calls of active or inactive are those of the source. The calls were made as follows: active = growth percent below 10; inactive = the rest.

Take `COc1ccc2c(c1)OC1=C(C(=O)OC1)C2c1cc(OC)c2c(c1)OCO2` (stereo not given): the growth in test [1] was -7% (active); in test [2] it was 28.3%; in test [3], 20.2%; in test [4], 39.8%; in test [5], 8.55% (active); in test [6] it was 21.1%. The growth is -51.3% (active) in [7], 14.9% in [8] and 13.6% in test [9].

As for `NC(=N\N=C/c1ccc(O)cc1)/C(N)=N\N=C/c1ccc(O)cc1`, the growth in [1] was 33.7%; in test [2], 65.3%; in test [3], 73.9%; in test [4] it was 74.4%; in [5], 82.6%; in [6], 79.4%. Also, the growth was 92% in [7], 99% in [8] and 58.5% in test [9].

With `c1cc2[nH]ncc2cc1-c1nc2ccc3[nH]ncc3c2c2c1CCC2`, the growth was 10.9% in test [1]; 42.5% in test [2]; 53.9% in test [3]; 91.7% in [10]; 57.9% in [4]; 22.6% in [6]. The growth in [7] was 56.4%; in [8], 14.9%; in [9], 58.1%.

As to `Nc1cccc(Cl)c1N`, the growth in test [1] is 92.5%; in [2], 69.3%; in test [3], 105%; in [10] it was 108%; in test [4], 94.4%; in [6] it was 88%. In addition, the growth in [7] is 109%; in [8], 98.9%; in [9], 102%.

As for `OC(c1cc2cc(Br)ccc2c2cc(Br)ccc12)C1CCCCN1` (stereo not given), the growth was -74.1% (active) in [1]; -38.9% (active) in test [2]; -69.4% (active) in [3]; -76.5% (active) in [10]; -55.4% (active) in [5]; -67% (active) in [6]. For the same compound, the growth in [7] is -91.9% (active); in test [8] it was -53.1% (active); in test [9], -65.1% (active).

As to `COc1cc(-c2nn(C(=O)NS(=O)(=O)c3ccccc3)cc2-c2ccncc2)ccc1Cl`, the growth in [1] is 89.1%; in test [2], 74.2%; in test [3], 20.4%; in [10] it was 99.9%; in [5], 82.1%; in [6] it was 78.6%. Moreover, the figures for the growth in test [7], in test [8] and in [9] were 106%, 79.4% and 82.3%, respectively.

Regarding `COc1ccc2c(c1)C(c1cc(OC)c3c(c1)OCO3)C1=C(COC1=O)N2` (stereo not given), the growth in test [1] was 6.1% (active); in test [2] it was 22.1%; in test [3], 19%; in test [4] it was 41.2%; in test [5], 16.2%; in test [6] it was 28.8%. Also, the growth in [7] was -44% (active); in test [8], 21%; in test [9], 2.82% (active).

In the case of `O=[N+]([O-])c1ccc(C(c2ccccc2)c2ccccc2)cc1`, the growth in test [1] was 90.8%; in [2] it was 98.1%; in [3] it was 107%; in test [10] it was 96.6%; in [5], 102%; in test [6], 84.4%. Also, the growth was 98.9% in [7], 109% in [8] and 88.8% in test [9].

Take `CN(C)CCN1C(=O)c2ccc3c4c(ccc(c24)C1=O)C(=O)N(CCN=C=S)C3=O`: the growth in [1] is -39.7% (active); in [2], -45% (active); in [3], -88.7% (active); in [4], -94.3% (active); in test [5] it was -97% (active); in test [6], -64.3% (active). Besides, the growth in test [7] is -96.5% (active); in test [8], -6.37% (active); in test [9] it was -57.3% (active).

For the compound `CCN(CC)CCC(CNc1ccnc2cc(Cl)ccc12)c1ccccc1` (stereo not given), the growth in [1] is 20.5%; in test [2] it was 59.3%; in test [3] it was 61.2%; in test [10], 87.9%; in test [5], 85.6%; in test [6] it was 80.2%. Moreover, the growth is 79.9% in [7], 46.8% in test [8] and 83.2% in test [9].

On to `C=C[C@@H]1C[C@@H]2Cc3c(C)cc(C)cc3N1O2`, for which the growth in test [1] is 6.7% (active); in [2], 74.7%; in [3], 98%; in test [10] it was 86.5%; in test [4], 83.6%; in test [6], 106%. The values for the growth in test [7], in test [8] and in [9] were 103%, 92.1% and 102%, respectively.

Take `CCCCCCN1CSC(=S)N(CCCCCC)C1`: the growth in [1] is 104%; in [2], 86.5%; in test [3], 103%; in [10], 112%; in test [5] it was 107%; in [6], 101%. In addition, the growth was 109% in [7], 105% in test [8] and 89.9% in test [9].

Take `Oc1ccccc1/C=N/NC(=S)NC1CC2C=CC1C2` (stereo not given): the growth in test [1] is 30.1%; in test [2] it was 63.5%; in [10] it was 109%; in test [4], 78.1%; in [5] it was 95.7%; in test [6], 62.2%. Moreover, the growth was 67.4% in test [7], 98.2% in test [8] and 0.723% (active) in test [9].

Regarding `Cc1cc(C2(c3cc(C)c(O)cc3C)OS(=O)(=O)c3ccccc32)c(C)cc1O`, the growth in test [1] is 95.3%; in test [2], 92.4%; in [3], 103%; in test [10], 111%; in test [5] it was 101%; in test [6], 107%. The results for the growth in test [7], in test [8] and in test [9] were 107%, 96.3% and 110%, respectively.

Turning to `FC(F)(F)c1ccccc1-c1cn2c(ccc3ccccc32)n1`, the growth in [1] was 42.4%; in test [2], 98.6%; in test [3] it was 93.7%; in test [10] it was 103%; in test [4], 95.2%; in test [6] it was 73.1%. The values for the growth in [7], in test [8] and in [9] were 88.3%, 71.4% and 61.9%, respectively.
